# Screening data deposited in PubChem by Buhrlage Lab, Dana-Farber Cancer Institute and Novartis Institutes for BioMedical Research (Cambridge, Mass).
# USP30 inh – inhibitors of human USP30 deubiquitinase; Q70CQ3; purified USP30, Ub-rhodamine cleavage fluorescence; inhibition, % at 25 µM; 5.3% of 47,000 active; AID 1645860
# USP17 inh – blocks human USP17 ubiquitin-rhodamine cleavage; inhibition, % at 50 µM; A8MUK1; AID 1645855; purified USP17, Ub-rhodamine cleavage fluorescence, 3 h; 6.5% of 47,000 active
# Target sequence (A8MUK1 whole entry, looked up): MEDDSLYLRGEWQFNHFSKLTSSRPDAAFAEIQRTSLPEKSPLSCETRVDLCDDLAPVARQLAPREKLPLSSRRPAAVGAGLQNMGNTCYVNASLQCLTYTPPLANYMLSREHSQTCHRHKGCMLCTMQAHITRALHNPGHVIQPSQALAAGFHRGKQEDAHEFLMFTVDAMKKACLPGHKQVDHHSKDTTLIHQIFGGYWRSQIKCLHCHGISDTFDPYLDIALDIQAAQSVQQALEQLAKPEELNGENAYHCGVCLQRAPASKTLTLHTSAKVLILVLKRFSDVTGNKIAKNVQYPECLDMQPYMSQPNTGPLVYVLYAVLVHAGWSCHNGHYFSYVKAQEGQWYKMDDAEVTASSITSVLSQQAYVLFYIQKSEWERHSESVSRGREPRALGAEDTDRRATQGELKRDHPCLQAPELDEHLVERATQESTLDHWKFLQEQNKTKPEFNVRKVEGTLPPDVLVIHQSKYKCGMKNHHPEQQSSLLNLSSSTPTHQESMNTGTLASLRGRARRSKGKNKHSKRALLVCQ
# * = called active by the depositor; x = not tested or not shown. This is a sample that favours compounds with a hit; in the whole collection about 9.6% have one here. Cut-off read from the data, not from the text of the source: active = inhibition above about 30%; inactive = the rest.
SMILES,USP30 inh,USP17 inh
Cc1ncc(-c2ccc(C)c(S(=O)(=O)Nc3cccc4c3CCCC4)c2)o1,-8,0
CCOC(=O)c1ccc2[nH]cc(C(C)=O)c(=O)c2c1,x,-13
COc1ccc(-c2cncc(C3CNCCO3)n2)cc1 (stereo not drawn),0,9
O=c1[nH]c(-c2ccncc2)nc2c1CCN(Cc1ccc(Cl)cc1)C2,43*,28
CC1CC1c1nnc(C2(c3cccc(Cl)c3)CCOCC2)o1 (stereo not drawn),-49,-10
COc1ccc2[nH]c3c(=O)n(Cc4ccncc4)cnc3c2c1,-1,6
COC(=O)Nc1cccn(Cc2c(Cl)cccc2Cl)c1=O,52*,88*
COc1ccc(NC(=O)Nc2ccc(F)c(-c3nnc(-c4ccccc4)o3)c2)c(OC)c1,40*,19
O=C(COC(=O)c1ccc2ncsc2c1)Nc1ccc(F)c(F)c1,12,4
Cc1cc(C(=O)N2CCCC2c2ccnc(N(C)C)c2)nc(=O)[nH]1 (stereo not drawn),-1,-9
NC(=O)c1ccc(COC(=O)C2CC3CCC2C3)cc1 (stereo not drawn),13,5
O=C(Nc1c(C(=O)N2CCCCCC2)oc2ccccc12)C1CCCC1,27,24
CN(C(=O)Cn1c(=O)n(-c2ccc(Cl)cc2)c(=O)c2c3c(sc21)CCCC3)C1CCCCC1,32*,41*
O=C(c1cccs1)N1CCCC(c2nc(N3CCOCC3)ncc2-c2cccnc2)C1 (stereo not drawn),13,14
CCOc1ccc(C(=O)N2CCC(c3nc(C)ncc3-c3cc(C)no3)CC2)o1,36*,11
CC1=C(C(=O)Nc2ccccc2C)C(c2cccc(OCc3ccccc3)c2)n2ncnc2N1 (stereo not drawn),21,2
O[C@@H]1CC[C@@H]2C[C@H]1[C@@H](O)CN2Cc1ccc(OCc2ccc(F)cc2)cc1,-162,-16
c1ccc(-c2cc(NC3CC3)nc(-c3ccncc3)n2)cc1,-66,-8
CN1CCN(C2(CNC(=O)c3ccccc3)CCCCC2)CC1,-8,-3
CC(C)CCN1C[C@H]2CCN(C(=O)COc3ccccc3)CC[C@H]2S1(=O)=O,0,-11
Cc1ccc(Cc2c(C)nc(N3CCN(c4ccccc4)CC3)[nH]c2=O)cc1,3,0
O=C(C1CCCC1)N1CCC(c2nc3c(nnn3Cc3c(F)cccc3Cl)c(=O)[nH]2)CC1,11,-2
COc1ccc(C2(c3nc(C4CCCCC4)no3)CCOCC2)cc1,16,x
COc1cc(NC(=O)c2ccccc2)c(OC)cc1NC(=O)CCC(=O)N(c1ccccc1)c1ccccc1,58*,62*
COc1ccccc1CNC(=O)c1ccc(CSc2nc3ccncc3n2Cc2ccccc2)cc1,56*,40*
SMILES,USP30 inh,USP17 inh
Cn1c(SCCOc2ccccc2Cl)nnc1-c1ccc2c(c1)OCCO2,39*,17
CCOc1ccccc1NC(=O)Cn1c(=O)n(CCc2ccccc2)c(=O)c2c3c(sc21)CN(C(C)=O)CC3,-103,-55
CC(=O)c1cccc(NC(=O)Cn2nc(-c3ccccc3)c3cc(Cl)ccc32)c1,-57,-11
Cn1cc2c(n1)C(COc1cccnc1)CN(C(=O)N1CCCC1)C2 (stereo not drawn),-2,-20
Cc1sc2nc(C3CC3)n(C3CCN(C(=O)CC(C)C)CC3)c(=O)c2c1C,40*,20
CC(=O)Nc1ccc(CN2CCN(c3cnn4c(C5CC5)nnc4c3)CC2)cc1,33*,10
Cc1ccc(Cn2cccc(S(=O)(=O)N3CCCC3)c2=O)cc1,-25,-21
CN(C)c1cccc(-c2nnc(SCC(=O)Nc3ccc(F)cc3)n2-c2ccccc2)c1,-15,14
COc1ccc(S(=O)(=O)N2CCN3C(=O)N(Cc4ccccn4)C(=O)C3(C)CC2)cc1 (stereo not drawn),11,2
Cc1ccccc1Cn1c(=O)n(Cc2ccco2)c(=O)c2ccccc21,26,28
CCc1ccc(Nc2cc(C(=O)NCCCOC(C)C)c3ccccc3n2)cc1,-34,69*
Cc1ccc(S(=O)(=O)NCCn2ccc3ccccc32)cc1,-139,-31
CC(C)NC(=O)c1[nH]nc2c1COc1ccccc1-2,2,-7
O=C(COC(=O)c1nn(-c2ccccc2)c(=O)c2ccccc12)c1ccc2c(c1)OCCO2,-12,-6
CCOc1ccc(C2CC(=O)Nc3c2sc(C(=O)O)c3-c2ccc(OC)cc2)cc1 (stereo not drawn),4,2
COc1ccccc1-c1noc(Cn2ccn3nc(-c4ccc(F)cc4)cc3c2=O)n1,-32,-5
Cc1ccc(NC(=O)C2C3C=CC4(O3)C2C(=O)N(CCc2ccccc2)C4C(=O)NC2CCCCC2)cc1 (stereo not drawn),1,5
COc1ccc(NC(=O)CCc2c(C)nc3c(c2C)c(=O)n(C)c(=O)n3C)cc1,-2,4
Cc1ccc(CC(=O)NCC(=O)Nc2nc3ccccc3[nH]2)cc1,-15,45*
O=C(NCc1noc(Cc2ccccc2)n1)c1ccc(-c2noc(C3CC3)n2)cc1,17,9
Cc1nc2cccnc2n1C1CCN(C(=O)c2cc3cc(Cl)ccc3[nH]2)C1 (stereo not drawn),54*,31*
COc1ccc(-c2cc(C(=O)OCC(=O)NCc3ccccc3OC)c3ccccc3n2)cc1,-26,-5
CCOC(=O)N1CCC(NC(=O)c2cc(C(=O)Nc3ccc(S(=O)(=O)N4CCCCC4)cc3)ccc2CO)CC1,79*,77*
Cc1ccc(CNC(=O)NC2CCN(c3ccccc3)C2=O)cc1 (stereo not drawn),33*,8
Cc1ccc(C)c(NC(=O)CCC(=O)OCC(=O)c2ccc(Cl)cc2)c1,19,6
SMILES,USP30 inh,USP17 inh
CC(CNC(=O)c1ccccc1)NC(=O)c1ccccc1 (stereo not drawn),-1,6
Cc1ccc(NC(=O)Cn2cccc2-c2nnc(C3CC3)o2)cc1C,1,-1
CCOc1cc2c(cc1OCC)C(c1cc3c(cc1Br)OCO3)NCC2 (stereo not drawn),-7,-7
O=C(COc1cccc(-n2cnnn2)c1)Nc1cccc(F)c1,-3,-6
Cc1sc2nc(C3CC3)n(C3CCN(C(=O)C4CC4)CC3)c(=O)c2c1C,33*,23
Cc1cccnc1Nc1cc(C2CCCN(C(=O)c3cnc[nH]3)C2)ccn1 (stereo not drawn),9,-29
CCC(C)Nc1ncnc2c1CN(C1CCCNCC1)C(=O)CN2C (stereo not drawn),15,-5
CCN1C(=O)COc2cc(-c3noc(C(=O)NCc4ccccc4)n3)ccc21,15,17
Cc1sc(NC(=O)C2(c3ccc(Cl)cc3)CCC2)nc1-c1ccc2c(c1)CCN2C(=O)C1CCCCC1,31*,15
CCC[C@@H]1OC(=O)[C@@H](C)CC(C)CCCCC(=O)CCCC(CC)/C=C/C=C(\COC)CCC(O)C(O)C[C@H](O)CNC1=O (stereo partly drawn),-19,-8
O=C(c1ccccn1)N1CCC2(CC1)CC1(CO2)Nc2ccccc2-n2cccc21 (stereo not drawn),-144,46*
Cc1ccc(NC(=O)c2ccccc2)c(=O)n1CC(=O)N1CCN(c2ccccc2F)CC1,30*,x
COc1ccc(NC(=O)Cn2cnc3c2c(=O)n(C)c(=O)n3C)cc1,3,2
CCOC(=O)c1ccc(-n2c(CN3CCN(c4cc(C)ccc4C)CC3)nc3ccc([N+](=O)[O-])cc3c2=O)cc1,30*,12
O=C(c1cn2cc(Cl)ccc2n1)N1CCOC(c2ccccc2)C1 (stereo not drawn),-64,-29
CC(C)NC(=O)c1cccc(-c2noc(-c3ccc4cc[nH]c4c3)n2)c1,-41,-14
Cc1c(NC(=O)COc2ccc(C3CCCCC3)cc2)cccc1-c1nc2ncccc2o1,22,43*
COCCNC(=O)CN1C(=O)c2ccccc2Sc2ccc(C(=O)N3CCCC3)cc21,-50,0
COc1ccccc1CN[C@H]1CS(=O)(=O)C[C@@H]1S(=O)(=O)c1ccccc1,-4,3
CC1OC(OCC2OC(Oc3c(-c4ccc(O)c(O)c4)oc4cc(O)cc(O)c4c3=O)C(O)C(O)C2O)C(O)C(O)C1O (stereo not drawn),0,3
Cc1oc(C2CCN(C(=O)NCc3ccccc3)CC2)nc1C(=O)N1CCCC1,-13,0
